# Bioassay records deposited in PubChem by National Center for Advancing Translational Sciences (NCATS).
# The list is not random: actives were taken first. Their share in the collection is about 7%.
# ATXN2 expr inh: Primary qHTS for Inhibitors of ATXN expression; AID 1745845, 2022; HEK-293 ATXN2-luciferase reporter, luminescence, 24 h; hit rate 0.72% among 360,000; Potency, µM (doses to about 57 µM), inactives show top-dose activity change, negative = inhibition, hits mostly inhibitors; further: potency means the concentration at half of the fitted maximal effect; on the % scale 0 is the no-effect control and ±100 the full control effect; nearly all actives have a fitted effect of over 55% in size
#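 qHTS (up to 57 uM final) was run with 24 h compound exposure of reporter cells at 37 °C. Each well was multiplexed: SteadyGlo luminescence measured ATXN2-luciferase expression after a fluorogenic Gly-Phe-AFC viability readout (25 uM final).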
# D3 ag: qHTS of D3 Dopamine Receptor Agonist: qHTS; D3R DiscoveRx beta-arrestin cells, luminescence, 90 min; hit rate 0.58% among 410,000; D(3) dopamine receptor (Homo sapiens), P35462; max activation, %; in the data active means max activation above about 30%; further: 0% is about no effect
# Target sequence (P35462 whole entry, looked up): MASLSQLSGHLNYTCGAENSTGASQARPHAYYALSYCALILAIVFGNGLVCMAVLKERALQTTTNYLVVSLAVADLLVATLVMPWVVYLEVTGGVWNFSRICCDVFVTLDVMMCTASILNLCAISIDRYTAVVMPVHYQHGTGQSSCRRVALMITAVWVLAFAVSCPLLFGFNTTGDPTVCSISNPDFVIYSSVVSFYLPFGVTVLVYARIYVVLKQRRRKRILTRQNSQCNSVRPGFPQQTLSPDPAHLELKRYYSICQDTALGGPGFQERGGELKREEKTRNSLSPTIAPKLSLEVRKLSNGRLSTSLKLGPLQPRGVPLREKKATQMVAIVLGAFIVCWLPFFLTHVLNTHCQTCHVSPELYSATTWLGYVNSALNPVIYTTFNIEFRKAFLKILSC
#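 Agonist-mode cell screen: cells plated at 1500/well and incubated overnight at 37 °C, then exposed to library compounds for 90 min at 37 °C. Detection reagent was added for 30–60 min at room temperature, and luminescence was read.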
# IL-1B inflam inh: qHTS for Inhibitors of Inflammasome Signaling: IL-1-beta AlphaLISA Primary Screen | activity change, % at 57.5 µM | THP-1 LPS/ATP IL-1B secretion, AlphaLISA, 16 h; stronger effect = lower value | hit rate 4.7% among 360,000 | AID 743279, 2014; in the data active means activity change below about -50%; inconclusive means mostly about -30% to -49%; further: on the % scale 0 is the no-effect control and ±100 the full control effect
#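 Secreted IL-1B measured by AlphaLISA bead assay after 16 h compound exposure of THP-1 cells; compounds (final up to 57.5 uM) added 1 h before LPS (250 ng/mL) and ATP (1.25 mM) stimulation; lower signal means less secretion.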
# ATXN viability: Viability Counterscreen for Primary qHTS for Inhibitors of ATXN expression; AID 651635, 2014; S2 cells (HEK-293 line with an ATXN2-luciferase reporter) viability, CellTiter-Fluor protease fluorescence, 24 h; hit rate 0.49% among 400,000; Potency, µM (doses to about 56.7 µM), usual class: cytotoxic; further: potency means the concentration at half of the fitted maximal effect; nearly all actives have a fitted effect of over 40% in size
# D3 antag: qHTS of D3 Dopamine Receptor Antagonist: qHTS; D(3) dopamine receptor (Homo sapiens), P35462; D3R cells, DiscoveRx beta-arrestin luminescence, antagonist mode; stronger effect = lower value; max response, negative = inhibition, %; hit rate 2.5% among 360,000; AID 652054, 2013; in the data active means max response below about -50%; inconclusive means no clear call, values can overlap the other calls; further: on the % scale 0 is the no-effect control and ±100 the full control effect
#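 Cells expressing the human receptor were seeded at 1500 cells/well, incubated overnight at 37 degrees C in 5% CO2, then exposed to library compounds with dopamine controls for 90 minutes at 37 degrees C before luminescent detection.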
# Integrin act MD: qHTS for Activators of Integrin-Mediated Alleviation for Muscular Dystrophy; alpha7betagal myoblasts, beta-gal FDG fluorescence, 48 h; Potency, µM (series often up to 38.3 µM), inactives show top-dose activation, usual class: activators; hit rate 0.064% among 350,000; AID 624291, 2012;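 further: potency means the concentration at half of the fitted maximal effect; 100% = response of the positive control SU9516; nearly all actives have a fitted effect of over 60% in size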
#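 Alpha7betagal+/- myoblasts (passage 13) were plated 16-24 hr, then exposed to compounds (1:260 dilution of DMSO stock) for 48 hours at 37C. After MPER lysis, β-galactosidase reporter activity was read as FDG fluorescence (ex 480/em 540) after 30 minutes.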
# * hit, by the source's call; i = inactive; ? = inconclusive; . = no result given; [ ] = remark or other dose. Unless noted, the call rests on the fitted dose curve; in most records, active means well fitted curve in the direction sought with a large enough effect; inconclusive means small, poorly fitted or top-dose-only effect, or another doubt; inactive means no such curve, though single readings can be large; an effect the other way counts as inactive or inconclusive.
SMILES,ATXN2 expr inh,D3 ag,IL-1B inflam inh,ATXN viability,D3 antag,Integrin act MD
C=C1C(=O)O[C@H]2C[C@H]1[C@@H](OC(C)=O)C/C(C)=C/CC/C(C)=C\CC[C@]2(C)O,5.62µM*,-23.1,-113.4*,7.94µM*,?,-1.6%
COc1ccc2nc(C)cc(SCC(=O)N/N=C/c3ccco3)c2c1,34.2%,0.9,-95.6*,i,-12.4,16.8%
COc1ccc(CNCC(O)COc2ccc(C(C)(C)c3ccccc3)cc2)cc1 (stereo not given),-21.0%,-19.3,-100.4*,i,4.6,-27.5%
Cc1ccccc1C(=O)Nc1ccc(O)c2c(=O)cc(-c3ccccc3Cl)oc12,-15.3%,3.8,-13.1,i,-14.0,7.2%
CN(CCC#N)c1ccc(C=C(C#N)c2cccc(C(F)(F)F)c2)cc1,-20.0%,-2.7,-28.1,i,-4.7,.
Cc1nc(C(F)(F)F)ccc1C(=O)N1CCC1(C)C(=O)NCc1cccs1 (stereo not given),6.4%,-2.6,-18.3,i,-90.7*,.
CCCCOC(=O)/C=C\C(=O)NC(N)=O,?,-6.6,-105.2*,i,?,-48.3%
O=C(/C=C/c1ccncc1)c1cc(Cl)ccc1O,-23.3%,-8.4,-66.8*,i,-21.6,-23.8%
CC(C)NC(=O)C1(C)Cc2c(-c3ccc(C(N)=O)cc3)ccnc2O1 (stereo not given),11.2%,3.8,5.4,i,7.7,.
CCOC(=O)c1c(C)c2c(=O)[nH]cnc2n1-c1ccccc1,.,1.0,21.3,i,15.5,5.8%
Cc1sc(NC(=O)c2ccco2)c(CN2CCN(c3ccccn3)CC2)c1C,-13.7%,17.0,-73.3*,?,19.1,16.4%
Fc1ccccc1N=C1NN=C(c2ccccc2)CS1,-29.4%,-0.8,-90.5*,?,-0.9,-62.7%
Cc1ccc(N=C2SC(C(=O)Nc3ccc(OC(F)(F)F)cc3)C(N)=C2C(=O)Nc2c(C)cc(C)cc2C)cc1 (stereo not given),?,12.8,-104.2*,.,-16.7,?
C/C=C/c1ccc(OCCCCN2CC(C)CC(C)C2)c(OC)c1 (stereo not given),-25.6%,-38.9,-70.1*,i,-74.0*,-49.2%
CCCCc1nnc(NC(=O)CSc2nc(=O)cc(N)n2-c2cccc(C)c2)s1,2.7%,-2.8,13.4,i,-7.2,?
CC(C)CCNC(=O)C(NS(=O)(=O)c1ccc2c(c1)c(=O)n(C)c(=O)n2C)c1ccccc1 (stereo not given),1.8%,11.1,-19.5,i,7.4,13.5%
CCOCCCNCc1cc(Cl)ccc1OCC,-4.2%,-3.7,-5.9,i,0.1,-4.5%
CCN(CC)CCCN(C(=O)c1ccccc1F)c1nc(-c2ccc(OC)cc2)cs1,-22.1%,-19.0,-65.3*,i,?,0.0%
CCN(CC)C(=O)[C@H]1C[C@H](CC(=O)NC(C)(C)C)C(=O)N2CCc3c([nH]c4cc(-c5ccco5)ccc34)[C@]12C,-32.6%,-0.6,-8.1,?,0.0,10.8%
COc1ccc(CNC(=O)C2Cc3c(-c4ccccc4)ccnc3O2)cc1OC (stereo not given),-2.1%,0.1,-11.9,i,22.1,.
COc1cccc(-n2nnc3c(=O)n(Cc4c(F)cccc4Cl)cnc32)c1,6.2%,0.4,-7.6,i,-3.7,-13.1%
Cn1cnc([N+](=O)[O-])c1Sc1nc(N)nc2c1ncn2Cc1ccccc1,3.6%,5.2,-101.0*,?,1.6,-40.9%
O=C(OC(C(=O)NCC1CCCO1)c1ccccn1)c1cccs1 (stereo not given),0.4%,12.1,-55.7*,i,2.1,17.2%
C[C@]12c3[nH]c4cc(-c5ccco5)ccc4c3CCN1C(=O)[C@@H](CC(=O)NCc1cccc(C(F)(F)F)c1)C[C@@H]2C(=O)N1CCCCC1,?,-14.7,-60.1*,?,27.2,-39.0%
Cc1ccccc1-n1ncc2c1CC(C)(C)CC2NC(=O)c1snnc1C (stereo not given),12.7%,-2.6,4.6,i,-6.4,-15.5%
SMILES,ATXN2 expr inh,D3 ag,IL-1B inflam inh,ATXN viability,D3 antag,Integrin act MD
COc1ccccc1NC(=O)Nc1nc(CC(=O)Nc2ccc(F)cc2)cs1,2.8%,1.2,-16.2,i,17.6,21.5%
Cc1ccc(-c2[nH]nc(N)c2N=Nc2cccc(Cl)c2C)cc1,?,2.3,-76.2*,?,2.7,-46.8%
Nc1ccc(S(=O)(=O)c2cc(O)c3ccccc3c2O)cc1,?,-6.1,-111.5*,?,-28.5,-22.9%
COc1cc(-c2ccccc2)nc(N)n1,86.1%,-33.2,18.3,i,-11.1,22.5%
COc1cccc(CNC(=O)CCNS(=O)(=O)c2ccc(Br)s2)c1,-6.5%,2.4,20.2,i,?,-16.4%
COc1ccc(CNCc2cccc(Cl)c2)cc1,2.2%,-13.5,-18.7,i,-50.5*,22.1%
CCc1cccc(OCCN2CCCC2)c1,-9.2%,-33.8,1.9,i,-59.6*,-1.7%
Cc1cc([N+](=O)[O-])nn1CC(=O)NNC(=S)Nc1ccc(F)cc1,0.4%,-2.3,57.3,i,-24.7,7.5%
COCCCn1c(=S)[nH]c2ccc(N3CCOCC3)cc2c1=O,17.0%,-0.6,3.5,i,-18.7,-16.5%
NC(=O)CC[C@@H]1NC(=O)[C@@H]2CCCN2C(=O)c2cc([N+](=O)[O-])cc(I)c2NCCC[C@@H](C(=O)NC(CC(=O)O)C(N)=O)NC1=O (stereo not given in full),3.9%,7.8,21.6,?,0.6,-0.8%
CCCNC(=O)c1ccc(N2CCC3(CC2)CC(c2ccccc2)=NO3)c(NC(=O)Cc2ccc(F)cc2)c1,-16.8%,-2.8,2.8,i,12.3,-14.3%
Cc1nnc(NCc2ccncc2)c2ccccc12,4.1%,-2.8,9.0,i,-19.9,-14.0%
CC(C)(C)NC(=O)CN(C(=O)C(=O)Nc1ccc2c(c1)OCCO2)C(C)(C)C,-16.1%,-16.4,4.7,i,-11.5,0.0%
CCOC(=O)N1CCN(C(=O)c2ccc(CNS(=O)(=O)c3ccc(OC)cc3)cc2)CC1,-9.0%,0.5,6.1,?,3.6,-21.2%
O=C(NCC(c1cccs1)N1CCOCC1)c1ccc(Cl)c([N+](=O)[O-])c1 (stereo not given),-15.6%,-1.2,-93.6*,?,2.4,-47.6%
O=C1/C(=C/c2cccnc2)CCC/C1=C\c1cccnc1,17.8µM*,-17.0,-106.8*,11.2µM*,?,-59.6%
COc1ccccc1N(Cc1cc2cccc(C)c2[nH]c1=O)C(=O)c1cccc(Cl)c1,-31.0%,1.3,.,i,.,.
CSc1sccc1/C=N/O,-7.1%,13.9,20.8,i,-55.0*,-8.8%
CCc1nc2c(OCc3ccc(F)c(F)c3)cccn2c1N(C)C(=O)c1ccc(C)cc1,-28.0%,2.6,-15.1,i,-15.2,.
Cc1ccc(C23CC4CC(CC(CN)(C4)C2)C3)cc1,-9.3%[11.3 µM],0.3,-94.6*,?,-7.0,-59.1%
O=S(=O)(c1ccc(N=C2NN=C(c3cc(F)ccc3F)CS2)cc1)N1CCOCC1,?,-0.8,-76.2*,i,-3.1,-59.0%
